Among the data in paper PMC7862700, “An all-to-all approach to the identification of sequence-specific readers for epigenetic DNA modifications on cytosine” are binding signal values, retold here.

Assay in all cases: DAPPL (digital affinity profiling via proximity ligation, sequencing); 10 mM Tris-HCl pH 7.5, 50 mM NaCl, 1 mM DTT, 4% glycerol, room temperature, 30 min; GST-TFs on glutathione beads, 16-mer random dsDNA library, 0.1% formaldehyde crosslink after washing; high values mean tight binding
Common to all, as to settings: protein: recombinant; tags: N-terminal GST; dsDNA, one strand shown

In experiment [1] the target is T1, FLI1 (Homo sapiens, UniProt Q01543 1-452).
T1 sequence: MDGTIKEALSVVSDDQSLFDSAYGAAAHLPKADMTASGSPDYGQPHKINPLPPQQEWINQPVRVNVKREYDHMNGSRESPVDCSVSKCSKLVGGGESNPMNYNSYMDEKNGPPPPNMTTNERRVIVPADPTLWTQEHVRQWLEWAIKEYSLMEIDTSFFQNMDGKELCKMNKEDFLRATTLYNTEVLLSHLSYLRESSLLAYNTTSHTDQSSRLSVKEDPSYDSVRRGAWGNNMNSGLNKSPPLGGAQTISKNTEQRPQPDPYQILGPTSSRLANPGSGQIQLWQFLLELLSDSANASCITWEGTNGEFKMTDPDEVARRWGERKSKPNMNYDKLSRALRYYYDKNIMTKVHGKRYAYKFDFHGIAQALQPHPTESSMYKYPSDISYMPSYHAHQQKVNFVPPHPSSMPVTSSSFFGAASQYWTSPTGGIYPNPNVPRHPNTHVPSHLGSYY
In short, it runs like this:
(§1)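 Beads coated with glutathione captured GST-fused human transcription factors that had been expressed in yeast, and the factors were then given DNA barcodes and pooled with a tag-only sample. The pools were incubated with 200 nmole of a random double-stranded 16-mer DNA library in Tris/NaCl/DTT/glycerol buffer for 30 min at room temperature, washed, crosslinked with 0.1% formaldehyde and proximity-ligated with BsaI/T4 ligase at 37 °C for 1 h. PCR amplification and Illumina NextSeq500 sequencing came last. Binding signal is each hexamer's read frequency for a factor divided by its frequency for the tag-only sample.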

Experiment [2] addresses T2, ELK1 (Homo sapiens, UniProt P19419 1-428).
T2 sequence: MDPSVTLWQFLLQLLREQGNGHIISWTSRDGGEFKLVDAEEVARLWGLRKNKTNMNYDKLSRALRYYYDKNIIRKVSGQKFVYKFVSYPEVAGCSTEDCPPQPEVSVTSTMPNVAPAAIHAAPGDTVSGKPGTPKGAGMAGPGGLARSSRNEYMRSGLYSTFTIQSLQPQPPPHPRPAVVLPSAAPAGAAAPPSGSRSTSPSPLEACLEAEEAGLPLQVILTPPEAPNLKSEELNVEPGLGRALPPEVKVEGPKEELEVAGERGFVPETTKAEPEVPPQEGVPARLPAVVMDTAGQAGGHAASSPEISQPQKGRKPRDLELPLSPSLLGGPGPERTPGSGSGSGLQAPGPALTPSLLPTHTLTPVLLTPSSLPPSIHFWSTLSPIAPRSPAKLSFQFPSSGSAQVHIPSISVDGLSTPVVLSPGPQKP
In short, it runs like this:
as §1

The target of experiment [3] is T3, ERG (Homo sapiens, UniProt P11308 1-479).
T3 sequence: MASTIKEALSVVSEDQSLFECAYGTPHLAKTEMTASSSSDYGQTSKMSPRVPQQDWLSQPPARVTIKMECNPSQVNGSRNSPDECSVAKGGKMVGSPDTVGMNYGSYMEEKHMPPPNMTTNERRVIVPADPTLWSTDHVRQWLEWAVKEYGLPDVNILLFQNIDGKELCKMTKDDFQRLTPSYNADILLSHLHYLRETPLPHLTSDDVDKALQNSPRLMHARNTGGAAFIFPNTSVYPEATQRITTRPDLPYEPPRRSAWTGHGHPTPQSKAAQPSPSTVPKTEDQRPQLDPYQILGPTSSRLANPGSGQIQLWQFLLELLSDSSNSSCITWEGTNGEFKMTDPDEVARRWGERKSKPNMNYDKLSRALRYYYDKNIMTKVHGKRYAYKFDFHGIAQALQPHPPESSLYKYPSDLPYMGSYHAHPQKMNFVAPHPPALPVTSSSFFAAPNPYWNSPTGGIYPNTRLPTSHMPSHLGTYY
In short, it runs like this:
as §1

Experiment [4] concerns the target ELF1 (Homo sapiens, UniProt P32519 1-619). In short, it runs like this:
as §1

The target in experiment [5] is T4, EHF (Homo sapiens, UniProt Q9NZC4 1-300).
T4 sequence: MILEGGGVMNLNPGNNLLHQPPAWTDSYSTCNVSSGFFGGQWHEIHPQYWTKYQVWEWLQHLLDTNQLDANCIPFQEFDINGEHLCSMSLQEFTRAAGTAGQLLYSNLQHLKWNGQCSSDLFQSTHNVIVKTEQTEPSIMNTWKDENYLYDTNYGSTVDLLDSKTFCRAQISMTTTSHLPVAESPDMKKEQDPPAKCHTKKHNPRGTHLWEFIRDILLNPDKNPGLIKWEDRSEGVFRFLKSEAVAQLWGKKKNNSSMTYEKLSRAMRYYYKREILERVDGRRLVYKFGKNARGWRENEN
In short, it runs like this:
as §1

Experiment [6] addresses SPI1 (Homo sapiens, UniProt P17947 1-270). In short, it runs like this: as §1
Experiment [7] addresses SPIB (Homo sapiens, UniProt Q01892 1-262). In short, it runs like this:
as §1

For experiment [8], the target named is T5, ELK3 (Homo sapiens, UniProt P41970 1-407).
T5 sequence: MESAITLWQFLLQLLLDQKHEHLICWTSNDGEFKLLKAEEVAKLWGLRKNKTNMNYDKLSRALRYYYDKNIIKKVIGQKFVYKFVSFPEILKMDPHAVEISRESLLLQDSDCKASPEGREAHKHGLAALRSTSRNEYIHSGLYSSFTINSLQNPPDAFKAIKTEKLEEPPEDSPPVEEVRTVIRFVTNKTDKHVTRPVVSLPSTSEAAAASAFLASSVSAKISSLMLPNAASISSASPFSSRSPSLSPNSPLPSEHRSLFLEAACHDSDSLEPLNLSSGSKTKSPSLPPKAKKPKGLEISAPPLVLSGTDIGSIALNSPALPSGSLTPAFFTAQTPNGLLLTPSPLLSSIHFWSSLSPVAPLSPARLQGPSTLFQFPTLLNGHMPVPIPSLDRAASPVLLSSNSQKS
In short, it runs like this: as §1

The target in experiment [9] is T6, FEV (Homo sapiens, UniProt Q99581 1-238).
T6 sequence: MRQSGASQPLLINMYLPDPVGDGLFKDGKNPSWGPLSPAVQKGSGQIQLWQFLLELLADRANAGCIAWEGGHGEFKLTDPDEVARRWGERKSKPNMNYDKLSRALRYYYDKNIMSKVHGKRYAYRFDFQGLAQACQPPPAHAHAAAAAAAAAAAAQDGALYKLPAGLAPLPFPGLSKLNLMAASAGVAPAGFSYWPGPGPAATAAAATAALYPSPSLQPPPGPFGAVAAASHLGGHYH
In short, it runs like this: as §1

In experiment [10] the target is ETV5 (Homo sapiens, UniProt P41161 1-510). In short, it runs like this: as §1
ETV5, sequence (P41161 whole entry): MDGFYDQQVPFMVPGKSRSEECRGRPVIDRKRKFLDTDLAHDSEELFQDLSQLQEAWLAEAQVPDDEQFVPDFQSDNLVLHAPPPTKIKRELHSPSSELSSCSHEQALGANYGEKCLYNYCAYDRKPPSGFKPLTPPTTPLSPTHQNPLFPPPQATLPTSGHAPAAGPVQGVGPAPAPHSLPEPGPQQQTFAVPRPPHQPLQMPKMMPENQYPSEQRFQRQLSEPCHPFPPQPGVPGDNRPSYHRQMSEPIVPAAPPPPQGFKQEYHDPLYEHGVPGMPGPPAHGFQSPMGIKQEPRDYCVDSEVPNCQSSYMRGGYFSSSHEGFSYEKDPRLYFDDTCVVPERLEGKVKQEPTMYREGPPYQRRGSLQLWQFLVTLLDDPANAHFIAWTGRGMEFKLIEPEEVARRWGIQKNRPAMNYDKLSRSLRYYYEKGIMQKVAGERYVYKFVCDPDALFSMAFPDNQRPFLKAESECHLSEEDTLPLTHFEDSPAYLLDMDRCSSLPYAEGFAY
Experiment [11] deals with T7, SPIC (Homo sapiens, UniProt Q8N5J4 1-248).
T7 sequence: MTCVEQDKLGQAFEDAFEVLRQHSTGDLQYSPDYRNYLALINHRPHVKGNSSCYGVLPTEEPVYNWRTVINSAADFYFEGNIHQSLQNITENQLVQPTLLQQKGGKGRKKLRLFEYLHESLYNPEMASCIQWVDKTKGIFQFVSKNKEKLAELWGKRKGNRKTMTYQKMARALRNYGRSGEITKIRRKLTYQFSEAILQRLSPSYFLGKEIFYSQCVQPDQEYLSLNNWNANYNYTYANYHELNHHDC
In short, it runs like this:
as §1

Experiment [12] addresses ELF4 (Homo sapiens, UniProt Q99607 1-663). In short, it runs like this: as §1
Experiment [13] addresses T8, ELK4 (Homo sapiens, UniProt P28324-2 1-405).
T8 sequence: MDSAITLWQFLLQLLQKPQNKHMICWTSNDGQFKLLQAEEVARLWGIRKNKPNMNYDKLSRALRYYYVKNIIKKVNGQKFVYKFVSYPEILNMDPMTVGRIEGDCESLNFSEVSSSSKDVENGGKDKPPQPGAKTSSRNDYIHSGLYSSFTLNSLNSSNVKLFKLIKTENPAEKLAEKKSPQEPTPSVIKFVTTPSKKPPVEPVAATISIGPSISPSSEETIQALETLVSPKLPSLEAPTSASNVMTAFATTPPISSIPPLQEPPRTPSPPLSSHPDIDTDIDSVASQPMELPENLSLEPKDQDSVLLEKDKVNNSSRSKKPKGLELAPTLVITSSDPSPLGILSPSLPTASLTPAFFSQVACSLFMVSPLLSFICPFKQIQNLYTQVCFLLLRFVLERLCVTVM
In short, it runs like this:
as §1

The target of experiment [14] is T9, ETV2 (Homo sapiens, UniProt O00321 1-342).
T9 sequence: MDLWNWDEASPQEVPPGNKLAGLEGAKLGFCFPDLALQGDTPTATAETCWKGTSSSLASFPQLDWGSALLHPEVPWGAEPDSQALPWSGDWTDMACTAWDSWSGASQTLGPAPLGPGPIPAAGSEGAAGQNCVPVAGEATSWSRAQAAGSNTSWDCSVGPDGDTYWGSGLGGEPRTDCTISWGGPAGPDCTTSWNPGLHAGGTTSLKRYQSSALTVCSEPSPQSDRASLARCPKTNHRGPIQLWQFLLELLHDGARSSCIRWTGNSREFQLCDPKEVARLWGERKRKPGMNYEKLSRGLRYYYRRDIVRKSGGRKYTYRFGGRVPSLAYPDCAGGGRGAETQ
In short, it runs like this: as §1

Experiment [15] has as its target T10, ELF3 (Homo sapiens, UniProt P78545 1-371).
T10 sequence: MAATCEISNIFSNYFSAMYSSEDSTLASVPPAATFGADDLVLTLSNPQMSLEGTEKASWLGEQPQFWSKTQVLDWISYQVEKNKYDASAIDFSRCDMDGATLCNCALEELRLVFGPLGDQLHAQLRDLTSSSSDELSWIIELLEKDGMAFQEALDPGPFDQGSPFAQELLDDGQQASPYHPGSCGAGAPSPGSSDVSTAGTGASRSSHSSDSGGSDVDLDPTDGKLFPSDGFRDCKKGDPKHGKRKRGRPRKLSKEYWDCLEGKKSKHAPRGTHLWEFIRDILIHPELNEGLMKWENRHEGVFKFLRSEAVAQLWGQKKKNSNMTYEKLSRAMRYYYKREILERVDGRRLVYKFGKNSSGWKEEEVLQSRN
In short, it runs like this: as §1

For experiment [16], the target named is ETV1 (Homo sapiens, UniProt P50549 1-477). In short, it runs like this: as §1
ETV1, sequence (P50549 whole entry): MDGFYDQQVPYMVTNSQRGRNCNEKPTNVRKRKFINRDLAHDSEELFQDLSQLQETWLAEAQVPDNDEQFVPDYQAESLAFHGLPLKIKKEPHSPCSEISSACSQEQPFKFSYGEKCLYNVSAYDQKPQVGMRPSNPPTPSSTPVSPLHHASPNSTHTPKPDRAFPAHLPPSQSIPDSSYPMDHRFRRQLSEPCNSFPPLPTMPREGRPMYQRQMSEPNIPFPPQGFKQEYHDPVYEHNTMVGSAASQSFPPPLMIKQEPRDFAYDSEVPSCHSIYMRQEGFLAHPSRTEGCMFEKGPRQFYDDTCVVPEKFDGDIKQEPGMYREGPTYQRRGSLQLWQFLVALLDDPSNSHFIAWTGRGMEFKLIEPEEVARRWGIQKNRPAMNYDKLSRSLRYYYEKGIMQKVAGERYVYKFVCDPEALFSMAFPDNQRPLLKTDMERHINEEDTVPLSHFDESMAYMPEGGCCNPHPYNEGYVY
In experiment [17] the target is T11, GABPA (Homo sapiens, UniProt Q06546 1-454).
T11 sequence: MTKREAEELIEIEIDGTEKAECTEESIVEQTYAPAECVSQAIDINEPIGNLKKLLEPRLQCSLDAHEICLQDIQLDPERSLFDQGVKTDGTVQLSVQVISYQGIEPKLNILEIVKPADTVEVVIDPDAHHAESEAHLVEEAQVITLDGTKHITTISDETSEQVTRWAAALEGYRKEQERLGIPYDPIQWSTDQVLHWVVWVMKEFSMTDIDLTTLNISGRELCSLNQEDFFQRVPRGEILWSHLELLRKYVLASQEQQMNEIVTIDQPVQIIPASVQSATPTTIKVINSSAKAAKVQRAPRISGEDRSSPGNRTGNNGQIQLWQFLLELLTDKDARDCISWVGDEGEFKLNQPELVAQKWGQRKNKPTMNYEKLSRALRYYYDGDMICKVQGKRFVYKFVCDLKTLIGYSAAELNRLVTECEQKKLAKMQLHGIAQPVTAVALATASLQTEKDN
In short, it runs like this: as §1

ELF4, sequence (Q99607 whole entry): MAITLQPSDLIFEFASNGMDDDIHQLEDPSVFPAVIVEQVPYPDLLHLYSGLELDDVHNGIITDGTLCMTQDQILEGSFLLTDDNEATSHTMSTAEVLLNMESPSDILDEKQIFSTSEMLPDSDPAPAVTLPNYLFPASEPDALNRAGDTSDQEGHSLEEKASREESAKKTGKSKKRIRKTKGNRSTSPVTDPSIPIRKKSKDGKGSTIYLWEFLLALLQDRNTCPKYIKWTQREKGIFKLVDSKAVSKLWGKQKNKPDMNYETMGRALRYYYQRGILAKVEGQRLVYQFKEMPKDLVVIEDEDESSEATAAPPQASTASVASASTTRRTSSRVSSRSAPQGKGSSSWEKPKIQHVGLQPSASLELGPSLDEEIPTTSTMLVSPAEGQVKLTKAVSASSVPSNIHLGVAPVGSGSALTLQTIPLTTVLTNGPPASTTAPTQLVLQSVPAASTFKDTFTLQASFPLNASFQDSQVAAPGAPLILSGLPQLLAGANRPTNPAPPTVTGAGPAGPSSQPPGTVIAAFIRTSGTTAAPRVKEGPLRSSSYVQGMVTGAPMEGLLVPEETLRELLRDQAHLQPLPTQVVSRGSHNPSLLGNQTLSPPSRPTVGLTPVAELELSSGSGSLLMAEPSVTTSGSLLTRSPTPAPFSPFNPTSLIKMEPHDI
ELF1, sequence (P32519 whole entry): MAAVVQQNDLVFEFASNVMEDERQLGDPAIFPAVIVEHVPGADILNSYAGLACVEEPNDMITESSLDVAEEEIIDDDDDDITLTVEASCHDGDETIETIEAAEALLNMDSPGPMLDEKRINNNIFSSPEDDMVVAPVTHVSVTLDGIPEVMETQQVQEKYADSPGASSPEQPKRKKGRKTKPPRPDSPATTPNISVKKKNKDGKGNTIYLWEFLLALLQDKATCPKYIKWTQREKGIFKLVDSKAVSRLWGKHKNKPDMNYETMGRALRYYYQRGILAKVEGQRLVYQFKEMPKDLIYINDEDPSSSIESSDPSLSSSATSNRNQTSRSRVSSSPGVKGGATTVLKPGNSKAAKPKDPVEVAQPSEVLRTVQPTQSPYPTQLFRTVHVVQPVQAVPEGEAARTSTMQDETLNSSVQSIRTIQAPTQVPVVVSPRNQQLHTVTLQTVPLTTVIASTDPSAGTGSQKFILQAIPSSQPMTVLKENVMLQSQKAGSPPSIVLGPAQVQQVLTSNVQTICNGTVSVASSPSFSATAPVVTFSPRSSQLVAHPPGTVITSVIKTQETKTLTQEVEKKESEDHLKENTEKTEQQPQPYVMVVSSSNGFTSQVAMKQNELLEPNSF
SPIB, sequence (Q01892 whole entry): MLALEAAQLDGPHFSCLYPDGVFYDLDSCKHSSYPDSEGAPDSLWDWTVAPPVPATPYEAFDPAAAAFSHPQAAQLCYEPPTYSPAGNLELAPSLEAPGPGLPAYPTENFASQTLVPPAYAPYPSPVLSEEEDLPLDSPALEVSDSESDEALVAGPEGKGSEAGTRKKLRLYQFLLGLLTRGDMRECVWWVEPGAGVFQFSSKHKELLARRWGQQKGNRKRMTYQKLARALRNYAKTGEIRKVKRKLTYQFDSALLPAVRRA

For GTCCAT, the binding signal in experiment [1] was 1.22 fold enrichment (6-mer frequency, TF over GST control); in experiment [2], 1.07 fold enrichment (6-mer frequency, TF over GST control); in [3], 1.14 fold enrichment (6-mer frequency, TF over GST control); in [4], 1.1 fold enrichment (6-mer frequency, TF over GST control); in [5], 1.13 fold enrichment (6-mer frequency, TF over GST control); in experiment [6] it was 1.08 fold enrichment (6-mer frequency, TF over GST control). In addition, the binding signal in [7] is 1.07 fold enrichment (6-mer frequency, TF over GST control); in [8], 1.2 fold enrichment (6-mer frequency, TF over GST control); in [9] it was 1.03 fold enrichment (6-mer frequency, TF over GST control); in [10] it was 1.17 fold enrichment (6-mer frequency, TF over GST control); in [11] it was 1.17 fold enrichment (6-mer frequency, TF over GST control); in experiment [12], 1.1 fold enrichment (6-mer frequency, TF over GST control). Besides, the binding signal in [13] was 1.18 fold enrichment (6-mer frequency, TF over GST control); in experiment [14], 1.04 fold enrichment (6-mer frequency, TF over GST control); in experiment [15], 1.11 fold enrichment (6-mer frequency, TF over GST control); in experiment [16], 1.18 fold enrichment (6-mer frequency, TF over GST control).
For the sequence ATGTAG, the binding signal in experiment [1] was 1.05 fold enrichment (6-mer frequency, TF over GST control); in [2] it was 1.03 fold enrichment (6-mer frequency, TF over GST control); in [17], 1.04 fold enrichment (6-mer frequency, TF over GST control); in [3], 1.01 fold enrichment (6-mer frequency, TF over GST control); in experiment [4] it was 1.09 fold enrichment (6-mer frequency, TF over GST control); in experiment [5] it was 1.07 fold enrichment (6-mer frequency, TF over GST control). Further, the binding signal was 1 fold enrichment (6-mer frequency, TF over GST control) in [6]; 1.01 fold enrichment (6-mer frequency, TF over GST control) in [7]; 1.05 fold enrichment (6-mer frequency, TF over GST control) in experiment [8]; 1.02 fold enrichment (6-mer frequency, TF over GST control) in [9]; 1.08 fold enrichment (6-mer frequency, TF over GST control) in experiment [10]; 1.09 fold enrichment (6-mer frequency, TF over GST control) in experiment [11]. In addition, the binding signal in experiment [12] was 1.1 fold enrichment (6-mer frequency, TF over GST control); in [13], 1.15 fold enrichment (6-mer frequency, TF over GST control); in experiment [14] it was 1.03 fold enrichment (6-mer frequency, TF over GST control); in [15], 1.06 fold enrichment (6-mer frequency, TF over GST control).
